In the library only some 8.1% were active in any assay of this set; here they are far more common.
ELG1 repair inh – qHTS screen for small molecules that inhibit ELG1-dependent DNA repair in human embryonic kidney (HEK293T) cells expressing luciferase-tagged ELG1; HEK293T ELG1-luciferase reporter, luminescence, 16 h; DNA damage induced by 5-fluorouridine; Potency, µM (series often up to 46.1 µM), without a hit: at the top dose activity change, negative = inhibition, usual class: inhibitors; hit rate 2.3% among 330,000; also: % is scaled to controls: 0 for no effect and ±100 for the full control effect; nearly all actives have a fitted effect of over 55% in size
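Luminescence from the luciferase reporter, measured 30 min after ONE-Glo reagent at room temperature, was the read-out. Beforehand, 2,000 cells per well were exposed for 16 hr at 37 °C to 5-fluorouridine together with compound or vehicle.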
KB-V1 MDR tox – qHTS assay for MDR1-selective chemotherapeutics: Primary screen using the drug-selected MDR subline cells KB-V1; KB-V1 MDR cells viability, CellTiter-Glo, 72 h; Potency, µM (doses to about 46.1 µM), most hits filed as cytotoxic; hit rate 3.4% among 400,000; also: % is scaled to controls: 0 for no effect and ±100 for the full control effect; nearly all actives have a fitted effect of over 60% in size
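qHTS viability screen in drug-selected KB-V1 MDR cells: 72 h compound treatment at 37 degrees C, ATP luminescence end point.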
MCF10A rerep – A quantitative high throughput screen for small molecules that induce DNA re-replication in MCF 10a normal breast cells; MCF 10A DNA re-replication, Hoechst nuclear intensity, 48 h; Potency, µM (highest dose often 46.1 µM), without a hit: at the top dose activity, positive = re-replication, hits mostly activators; AID 624296, 2012; hit rate 2.9% among 350,000; also: % of control where 0% means no effect; nearly all actives have a fitted effect of over 50% in size
SW480 rereplic – A quantitative high throughput screen for small molecules that induce DNA re-replication in SW480 colon adenocarcinoma cells. hit rate 1.8% among 340,000. AID 624297, 2012. Potency, µM (top dose mostly 46.1 µM), for inactives: top-dose re-replication activation, usual class: activators. SW480 DNA re-replication, Hoechst DNA content imaging, 48 h; also: % of control where 0% means no effect; nearly all actives have a fitted effect of over 55% in size
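Image-based DNA-content assay: after two days of treatment, nuclei were labelled with the DNA dye Hoechst and imaged, and hits were compounds raising the count of nuclei showing high fluorescence intensity.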
KB-3-1 cytotox – qHTS assay for MDR1-selective chemotherapeutics: Primary screen using the parental adenocarcinoma cell KB-3-1; KB-3-1 viability, CellTiter-Glo ATP luminescence, 72 h; Potency, µM (series often up to 46.1 µM), hits mostly cytotoxic; hit rate 1.4% among 400,000; also: % is scaled to controls: 0 for no effect and ±100 for the full control effect; nearly all actives have a fitted effect of over 60% in size
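72 h, 37 °C compound treatment of KB-3-1 parental cells; CellTiter-Glo added, 10 min, luminescence read. Data corrected against DMSO-only plates and normalized before curve fitting.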
* = called active by the depositor; i = inactive; ? = inconclusive; · = not tested or not shown; ! = not active in a repeat; [ ] = remark or other dose. Calls follow the shape of the dose curve; as a rule, active = well fitted curve in the direction sought with a large enough effect; inconclusive = small, poorly fitted or top-dose-only effect, or another doubt; inactive = no such curve, though single readings can be large; an effect the other way counts as inactive or inconclusive. Potency is read from the fitted curve at half-maximal effect.

SMILES	ELG1 repair inh	KB-V1 MDR tox	MCF10A rerep	SW480 rereplic	KB-3-1 cytotox
COc1ccc(COC(=O)c2cc([N+](=O)[O-])ccc2N2CCOCC2)cc1F	?	0.073µM*	21%	?	0.13µM*
Cc1c(C(=O)N(C)C)sc2c1c(=O)n(-c1ccccc1C(F)(F)F)c(=O)n2Cc1cccc(F)c1	·	i	·	·	?
Cc1ccc2nc(CSc3nc(C)cc(C)c3C#N)[nH]c2c1	?	i	1.8µM*	4.6µM*	i
COc1ccc2cc(/C(C)=N/NC(=S)Nc3cc(S(=O)(=O)N4CCOCC4)ccc3N3CCOCC3)ccc2c1	4.6µM*	·	·	·	·
O=c1oc2ccccc2cc1-c1cn2ccccc2n1	?	?	?	?	i
CC(=O)c1c(C)[nH]c(C(=O)OCC(=O)Nc2cccc(S(=O)(=O)N3CCCC3)c2)c1C	?	?	23%	-6%	2.3µM*
CCCN(CCC)c1nc(-c2ccccn2)nc2ccccc12	?	2.9µM*	21µM*	10µM*	4.6µM*
CC1(C(=O)NS(=O)(=O)c2ccccc2C(F)(F)F)CCN1C(=O)COc1ccc(Cl)cc1 (configuration not stated)	·	i	·	·	i
Cc1[nH]c2ccc(C(=O)N3CCN(c4ccccc4Cl)CC3)cc2c1C	2%	i	?	?	i
CCOC(=O)c1ccccc1NC(=O)COC(=O)Cc1ccccc1F	16%	i	0%	-4%	i
CCC1(OC(=O)CN(C)C)C(=O)OCc2c1cc1n(c2=O)Cc2cc3c(N)cccc3nc2-1 (configuration not stated)	·	2.9µM*	18%	?	?
COCc1cc(C)nc2sc(C(=O)Nc3ccccc3C)c(N)c12	-13%	i	?	18%	i
COc1ccc(S(=O)(=O)Nc2cc(Cl)ccc2OC)cc1	?	5.8µM*	3.3µM*	2.9µM*	3.7µM*
CC(=O)NCCNc1nc2c(-c3cccc(C)c3)nnn2c2ccc(Cl)cc12	·	i	·	·	i
Cc1ccc(C(=O)NCC(=O)N2CCCCCCC2)cc1C	?	i	-13%	-16%	i
O=C(c1ccc(CS(=O)c2cccc(Cl)c2)o1)N1CCN(c2ccccn2)CC1 (configuration not stated)	?	?	?	25%	7.3µM*
O=C(Nc1nc2cc3c(cc2s1)OCCO3)c1ccco1	?	12µM*	?	?	?
CC1CC(Nc2ccccc2)c2ccccc2N1C(=O)c1cccnc1 (configuration not stated)	16µM*	i	?	9%	i
O=C(O)CNC(=O)c1ccc(NC(=O)/C(=C/c2cccc([N+](=O)[O-])c2)NC(=O)c2ccco2)cc1	8%	?	2%	-3%	i
COc1ccc([C@H]2CN(c3ccc(OC)cc3)C(=O)[C@@H]2CC(=O)Nc2ccc(Br)cc2)cc1	·	16µM*	·	·	?
NC(=O)CC[C@H](NC(=O)c1ccc(F)cc1)C(=O)OCC(=O)NCc1ccc(F)cc1	-13%	i	15%	1%	i
CC(=O)Nc1ccc(C(=O)N/N=C/c2ccccc2OC(=O)c2ccc(Cl)cc2)cc1	?	i	25%	-3%[9.22 µM]	?
CCOc1cc(/C=C2/SC(=Nc3ccccc3)N(Cc3cccnc3)C2=O)ccc1OCC#N	18µM*	i	?	-2%[9.22 µM]	?
Cc1ccc(SCC(=O)OCC(=O)N(CCC#N)c2ccccc2)cc1	0%	?	-2%	-8%	i
COc1ccc(-n2nnnc2S(=O)(=O)CC(=O)N2CCCCC2)cc1	-17%	?	7.3µM*	16%	21µM*
SMILES	ELG1 repair inh	KB-V1 MDR tox	MCF10A rerep	SW480 rereplic	KB-3-1 cytotox
COC(=O)[C@]12CCCCC=C1N(CCc1ccc(OC)c(OC)c1)C(=O)[C@H](CC(=O)N1CCN(C(=O)C3CC3)CC1)C2	·	i	·	·	i
CCOC(=O)N1CCN(c2ncnc3scc(-c4ccccc4)c23)CC1	?	?	?	-6%	i
O=C(NCCN1CCC(n2c(=O)[nH]c3ccccc32)CC1)c1ccc(OC(F)(F)F)cc1	·	i	·	·	i
CC(NC(=O)C1CCCC1)c1ccccc1 (configuration not stated)	·	i	-3%	-8%	i
CCOc1ccc(S(=O)(=O)NCC(c2ccc3c(c2)OCO3)N2CCN(C)CC2)cc1 (configuration not stated)	-28%	i	9%	6.5µM*	i
O=C1c2cccc(OCC(=O)N3CCCc4ccccc43)c2CCN1Cc1cccnc1	7.3µM*	3.7µM*	1%	1%	?
CCCCCCCCCCCCCC[N+](C)(C)Cc1ccccc1	·	i	27µM*	27µM*	18µM*
COc1cccc(N2C(=O)N(Cc3ccc(C#N)cc3)c3ccccc3S2(=O)=O)c1	·	i	·	·	?
CC(=O)c1ccc(Sc2nnnn2-c2ccccc2)c([N+](=O)[O-])c1	-11%	?	?	?	?
Cc1cc(=O)[nH]c(NN=Cc2cc(Br)ccc2O)n1	·	0.58µM*	?	?	?
Cc1ccc(CCNC(=O)c2cc3c(=O)oc4ccccc4c3s2)cc1	·	i	·	·	i
NC(=NC(=O)c1ccccc1)N1CCN(C(c2ccccc2)c2ccccc2)CC1	?	?	11%	-2%	i
CC(=O)N1CC(=O)N=C1SCC(=O)Nc1nc(C)c(-c2ccccc2)s1	?	13µM*	?	2%	?
COc1ccc(S(=O)(=O)Nc2ccc(O)c3ccccc23)cc1	9.2µM*	?	?	?	?
CC(OC(=O)c1cccc(N(C)C)c1)C(=O)N1CCc2ccccc2C1 (configuration not stated)	?	8.2µM*	12%	-1%	i
Cc1ccc(S(=O)(=O)CC(=O)Nc2nc3c(C)cccc3s2)cc1	·	i	·	·	i
COc1cc(/C=C/C(=O)N(C)CC(=O)Nc2ccccc2SC)cc(OC)c1OC	16µM*	13µM*	4%	-5%	i
Cc1ccc(-c2nnc3c(C(F)(F)F)nc4ccccc4n23)cc1	8%	21µM*	?	16µM*	?

Source: PubChem BioAssay
